In experiment [1] the target is Lysosomal acid glucosylceramidase (Homo sapiens) (UniProt P04062). The experiment in a line: Glucocerebrosidase-p2 (AID 348; in the data active = potency below about 10 µM; note: potency is the fitted concentration of half-maximal effect). The settings on record: purified GBA, blue fluorogenic substrate, 40 min. The procedure, abridged:
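Normal human glucocerebrosidase (0.2 nM) with blue fluorogenic substrate (80 uM final) in citrate/phosphate pH 5.9 with 10mM sodium taurocholate, 0.01% tween-20; 40 min RT, NaOH/glycine stop; fluorescence Ex 365/Em 440; AC50 from a titration from 0.6 nM upwards.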

The nature of experiment [2]: AP1 Signaling Pathway (AID 357; active = well fitted curve in either direction with a large enough effect, not every such curve was filed as active;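 note: ME-180 reporter cells stimulated with EGF at its EC50 level; % is set by controls: 0 for no effect and ±100 for the full control effect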). The settings on record: ME-180 AP-1-bla reporter, EGF-induced, beta-lactamase ratio, 5 h; at 7.69 µM (top of the series) unless noted. Put shortly:
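AP-1-bla ME-180 cells, Opti-MEM + 0.5% dialyzed FBS, plated overnight 37 °C. Cpd titration + EC50 EGF, 5 h 37 °C. CCF4 2.5 h RT; ex 405, em 460/530 ratio → %activity, AC50.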

For experiment [3], the target named is Cytochrome P450 1A2 (Homo sapiens) (UniProt P05177). The experiment in a line: p450-cyp1a2 (AID 410; calls by dose curve; note: potency is the fitted concentration of half-maximal effect). The settings on record: recombinant CYP1A2, luciferin-ME demethylation, luminescence; series mostly up to 57 µM. Put shortly: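 20nM CYP1A2, 100uM Luciferin-ME (=Km), 100mM KPO4; cpd 10 min RT; +NADPH regen, 60 min RT; stop/detect 20 min; luminescence. Normalized to furafylline 57 uM = full inhibition.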
Sequence of Cytochrome P450 1A2 (Homo sapiens) (P05177 whole entry, looked up): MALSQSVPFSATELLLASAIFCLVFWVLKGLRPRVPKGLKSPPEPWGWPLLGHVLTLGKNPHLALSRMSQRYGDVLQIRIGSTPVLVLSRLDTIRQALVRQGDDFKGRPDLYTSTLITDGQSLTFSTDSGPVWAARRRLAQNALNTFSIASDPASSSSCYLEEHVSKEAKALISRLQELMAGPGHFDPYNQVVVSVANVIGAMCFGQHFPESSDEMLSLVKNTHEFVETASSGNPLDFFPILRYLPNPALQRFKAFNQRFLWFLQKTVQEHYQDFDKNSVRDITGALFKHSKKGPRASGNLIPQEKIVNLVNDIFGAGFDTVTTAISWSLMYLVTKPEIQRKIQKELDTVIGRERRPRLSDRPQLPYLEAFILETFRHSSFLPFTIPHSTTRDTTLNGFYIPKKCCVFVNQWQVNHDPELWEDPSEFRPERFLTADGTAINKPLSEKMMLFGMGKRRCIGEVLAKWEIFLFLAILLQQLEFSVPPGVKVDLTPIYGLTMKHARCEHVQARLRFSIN

Experiment [4] in a line: NFAT Signaling Pathway (AID 444; active = well fitted curve in either direction with a large enough effect, not every such curve was filed as active;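 note: carbachol stimulus at about its EC50 of 1 µM final; % is set by controls: 0 for no effect and ±100 for the full control effect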). The note with it: Jurkat NFAT-bla M1, carbachol, beta-lactamase ratio, 5 h; at 7.69 µM (top of the series) unless noted. Put shortly:
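Jurkat cells with NFAT-driven β-lactamase reporter and co-expressed M1 receptor, stimulated with carbachol (final 1 uM, ~EC50), compound titration, 5 h at 37 °C. CCF4 loaded 1 h at RT; 460/530 nm ratio gave %activity and AC50.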

Experiment [5] in a line: Stat Signaling Pathway (AID 446; active = well fitted curve in either direction with a large enough effect, not every such curve was filed as active;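 note: ME-180 cervical cancer cells given 40 pM IL-6 alongside compound; SIE-controlled beta-lactamase reporter measured as 460/530 nm FRET emission ratio; % is set by controls: 0 for no effect and ±100 for the full control effect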). The settings on record: ME-180 (cervical carcinoma) SIE beta-lactamase reporter, IL-6 stimulated, 5 h; at 7.69 µM (top of the series) unless noted. The procedure, abridged:
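Compound effects on IL-6-induced STAT reporter activity were measured in ME-180 cells. After overnight culture, cells were co-treated with 40 pM IL-6 for 5 hrs before beta-lactamase substrate loading at room temperature.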

Experiment [6] concerns the target Glucocorticoid receptor (Homo sapiens) (UniProt P04150). Kind of experiment: GR-GFP Redistribution (AID 450;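 active = compounds whose dose series gives a full or clear partial fitted curve of increased nuclear translocation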; note: potency is the fitted concentration of half-maximal effect). The settings on record: U2OS GR-GFP nuclear translocation, laser cytometry, 2 h.
For experiment [7] the target is unchanged. The experiment in a line: GR-EFC Redistribution (AID 451; calls by dose curve; note: potency is the fitted concentration of half-maximal effect). The settings on record: CHO-K1 GR-EFC translocation, beta-gal luminescence, 2 h. Put shortly:
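CHO-K1 cells expressing nuclear EA and GR-ED fragments of b-gal; compounds titrated up to 46 uM final, 2 h at 37 C. GR nuclear translocation read as complemented b-gal luminescence after 1 h RT detection.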

The target of experiment [8] is Mitogen-activated protein kinase 10 (Mus musculus) (UniProt Q61831). Kind of experiment: JNK3 AlphaScreen Assay (AID 530; active = well fitted curve in either direction with a large enough effect, not every such curve was filed as active;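 note: kinase came from lysate of stimulated human HepG2 cells; signal reports phosphorylation of biotinylated GST-cJun 1-79 at Ser73 with 10 µM ATP; % is set by controls: 0 for no effect and ±100 for the full control effect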). The note with it: JNK3 lysate, c-Jun phosphorylation; series mostly up to 57.1 µM. Put shortly: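 HepG2 lysate (IL-1b/TNFa pre-activated) + biotin-GST-cJun 1-79 + anti-pSer73 cJun; cpd titration, 15 min RT; ATP 10 uM start; Tris pH 7.6, MgCl2, DTT, vanadate; beads in EDTA buffer; AlphaScreen.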

Experiment [9] addresses 3',5'-cyclic-AMP phosphodiesterase 4B (Homo sapiens) (UniProt Q07343). Kind of experiment: qHTS Assay for Inhibitors of PDE-IV (AID 607; active = well fitted activation curve with a large enough effect in the main read-out, with a control signal flat, not every such curve was filed as active; note: % of control where 0% means no effect). The settings on record: HEK293 ACTOne CNG channel cells, membrane potential fluorescence; series mostly up to 22.9 µM. The procedure, abridged: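 ACTOne HEK293 cells carry a modified cAMP-gated CNG channel and express endogenous PDE4; plated 1000 cells/well, compounds up to 22.9 uM final. Membrane-potential dye fluorescence (ex 535/em 590) was read; parental cells received 10 uM forskolin + 100 uM RO 20-1724.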
For orientation: qHTS replaces the single test concentration by a dilution series.

Experiment [10] has as its target Cytochrome P450 3A4 (Homo sapiens) (UniProt P08684). The experiment in a line: qHTS Assay for Activators of Cytochrome P450 3A4 (AID 885). Note: nearly all actives have a fitted effect of over 65% in size. The settings on record: recombinant CYP3A4, Luciferin-PPXE luminescence, 60 min; series mostly up to 57.1 µM. The procedure, abridged: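 CYP3A4 activity: Luciferin-PPXE O-dealkylation, 25uM substrate, 200mM KPO4, RT throughout. Read-out is luciferase luminescence; higher values reflect activation.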

In experiment [11] the target is Dual specificity protein kinase CLK4 (Homo sapiens) (UniProt Q9HAZ1). Kind of experiment: qHTS Assay for Inhibitors of CDC-like Kinase 4 (Kinase-Glo Assay) (AID 1770). Note: nearly all actives have a fitted effect of over 65% in size. Note: potency is the fitted concentration of half-maximal effect. The settings on record: recombinant Clk4, Kinase-Glo ATP depletion luminescence; series mostly up to 66.7 µM. Put shortly:
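Substrate mix (RS peptide 100 uM, ATP 1 uM) dispensed, compound pinned in, then Clk4 added to 25 nM final. Incubated 4.5 h at RT; Kinase-Glo reagent added, luminescence read after 5 min.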

Experiment [12] shares this target. Kind of experiment: qHTS Assay for Inhibitors of CDC-like Kinase 4 (ADP-Glo Assay) (AID 1771). Note: nearly all actives have a fitted effect of over 70% in size. Note: potency is the fitted concentration of half-maximal effect. The settings on record: recombinant CLK4, ADP-Glo luminescence; series mostly up to 80 µM. Put shortly: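 25 nM Clk4, 100 uM RS peptide, 1 uM ATP (final); 2 mM MgCl2, 0.5 mM EGTA, 2.5 mM DTT, 0.01% Triton X-100; 1 hr RT. ADP-Glo readout: ATP depletion 45 min, conversion/luciferase 30 min, luminescence.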

The target is the same in experiment [13]. Kind of experiment: qHTS Assay for Inhibitors of CDC-like Kinase 4 (ADP-FP Assay) (AID 1795). Note: nearly all actives have a fitted effect of over 60% in size. Note: potency is the fitted concentration of half-maximal effect. The settings on record: Transcreener ADP fluorescence polarization; series mostly up to 50 µM. Put shortly: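 Clk4 6.25 nM; RS peptide 100 uM; ATP 1 uM; 25 mM Tris pH 7.5, 10 mM MgCl2; 1 h reaction. ADP detected via antibody/orange tracer FP displacement; TG003 positive control.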

Experiment [14] deals with Ubiquitin carboxyl-terminal hydrolase 1 (Homo sapiens) (UniProt O94782). Kind of experiment: Inhibitors of USP1/UAF1: Pilot qHTS (AID 504865).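 Note: rhodamine fluorescence freed from ubiquitin-rhodamine substrate followed over time; top concentration of the series differs between compounds; % is set by controls: 0 for no effect and ±100 for the full control effect; nearly all actives have a fitted effect of over 35% in size.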 The settings on record: purified USP1/UAF1, Ub-rhodamine cleavage fluorescence; series mostly up to 54.9 µM. Put shortly:
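In 50mM HEPES pH 7.8 containing 0.5mM EDTA, 1mM TCEP, 0.1 mg/ml BSA and 0.01% Tween-20, 1nM USP1/UAF1 is exposed to compound for 15 min, then Ub-Rho (150nM final) is added and fluorescence is read over time.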

Experiment [15] can be described thus: Primary qHTS for small molecule stabilizers of the endoplasmic reticulum resident proteome: Secreted ER Calcium Modulated Protein (SERCaMP) assay (AID 1508630). Note: % is set by controls: 0 for no effect and ±100 for the full control effect. The settings on record: SH-SY5Y GLuc-SERCaMP (Gaussia luciferase released on ER calcium loss) secretion, thapsigargin, luminescence; series mostly up to 38.4 µM. Put shortly:
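The SH-SY5Y reporter protocol was run at 3 concentrations up to 38.3 uM (primary) or 11 concentrations (follow-up): 16 h compound, 100 nM thapsigargin for 4 h, then extracellular luciferase luminescence.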

Experiment [16] deals with Cytochrome P450 3A4 (Homo sapiens) (UniProt P08684). The experiment in a line: qHTS Assay for Inhibitors and Substrates of Cytochrome P450 3A4 (AID 884). Note: potency is the fitted concentration of half-maximal effect; nearly all actives have a fitted effect of over 50% in size. The note with it: recombinant CYP3A4, Luciferin-PPXE luminescence; series mostly up to 57.1 µM. Put shortly: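 Luminescent readout of luciferin produced by CYP3A4 (20 nM) dealkylation of Luciferin-PPXE, 25 uM (its KM). NADPH-driven reaction ran 60 min at RT after 10 min compound preincubation; data scaled to 57 uM ketoconazole as 100% inhibition.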
Sequence of Cytochrome P450 3A4 (Homo sapiens) (P08684 whole entry, looked up): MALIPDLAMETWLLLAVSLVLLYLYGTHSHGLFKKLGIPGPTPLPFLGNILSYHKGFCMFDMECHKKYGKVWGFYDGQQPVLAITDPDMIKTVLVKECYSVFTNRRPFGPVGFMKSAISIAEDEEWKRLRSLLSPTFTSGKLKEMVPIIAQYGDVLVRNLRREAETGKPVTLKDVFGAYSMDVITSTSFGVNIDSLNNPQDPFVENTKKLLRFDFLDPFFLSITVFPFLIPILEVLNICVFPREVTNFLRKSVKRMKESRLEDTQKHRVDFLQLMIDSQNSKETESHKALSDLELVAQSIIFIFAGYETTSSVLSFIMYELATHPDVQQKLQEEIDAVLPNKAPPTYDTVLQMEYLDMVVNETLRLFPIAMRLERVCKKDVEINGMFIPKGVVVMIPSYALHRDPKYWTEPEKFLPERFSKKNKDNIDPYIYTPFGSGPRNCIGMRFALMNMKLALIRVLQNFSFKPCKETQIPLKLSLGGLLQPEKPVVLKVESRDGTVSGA

Experiment [17] deals with Cytochrome P450 2C19 (Homo sapiens) (UniProt P33261). Kind of experiment: qHTS Assay for Inhibitors and Substrates of Cytochrome P450 2C19 (AID 899). Note: potency is the fitted concentration of half-maximal effect; nearly all actives have a fitted effect of over 60% in size. The note with it: recombinant CYP2C19, luciferin-H EGE luminescence; series mostly up to 57.1 µM. The procedure, abridged: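 Luminescent read-out of luciferin formed from Luciferin-H EGE (10uM, equal to KM). Enzyme 5nM in 50mM KPO4; compound added, 10 min at 37C, then NADPH regenerating system for 60 min at 37C. Full inhibition defined by 57uM ketoconazole.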
Sequence of Cytochrome P450 2C19 (Homo sapiens) (P33261 whole entry, looked up): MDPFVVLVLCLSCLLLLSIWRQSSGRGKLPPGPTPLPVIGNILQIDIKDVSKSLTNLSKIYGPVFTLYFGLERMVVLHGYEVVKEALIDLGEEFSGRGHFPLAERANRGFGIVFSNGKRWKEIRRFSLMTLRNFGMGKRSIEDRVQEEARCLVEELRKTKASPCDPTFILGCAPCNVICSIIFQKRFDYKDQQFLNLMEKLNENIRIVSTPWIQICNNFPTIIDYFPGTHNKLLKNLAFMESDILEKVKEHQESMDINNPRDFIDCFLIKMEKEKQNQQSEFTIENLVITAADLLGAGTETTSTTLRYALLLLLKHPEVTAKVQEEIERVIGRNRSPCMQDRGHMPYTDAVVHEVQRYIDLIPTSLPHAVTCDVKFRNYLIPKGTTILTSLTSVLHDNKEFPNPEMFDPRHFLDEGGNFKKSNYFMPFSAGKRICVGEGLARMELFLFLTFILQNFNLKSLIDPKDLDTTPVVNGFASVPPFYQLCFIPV

Values without a mark were called inactive. Results filed as inconclusive are left out. Active and inactive are the calls of the source. Unless noted, calls come from the whole dose curve; as a rule, active = well fitted curve in the direction sought with a large enough effect; inconclusive = small, poorly fitted or top-dose-only effect, or another doubt; inactive = no such curve, though single readings can be large; an effect the other way counts as inactive or inconclusive. A value given as a limit tells only on which side of the number the result lay.

Sequence of Ubiquitin carboxyl-terminal hydrolase 1 (Homo sapiens) (O94782 whole entry, looked up): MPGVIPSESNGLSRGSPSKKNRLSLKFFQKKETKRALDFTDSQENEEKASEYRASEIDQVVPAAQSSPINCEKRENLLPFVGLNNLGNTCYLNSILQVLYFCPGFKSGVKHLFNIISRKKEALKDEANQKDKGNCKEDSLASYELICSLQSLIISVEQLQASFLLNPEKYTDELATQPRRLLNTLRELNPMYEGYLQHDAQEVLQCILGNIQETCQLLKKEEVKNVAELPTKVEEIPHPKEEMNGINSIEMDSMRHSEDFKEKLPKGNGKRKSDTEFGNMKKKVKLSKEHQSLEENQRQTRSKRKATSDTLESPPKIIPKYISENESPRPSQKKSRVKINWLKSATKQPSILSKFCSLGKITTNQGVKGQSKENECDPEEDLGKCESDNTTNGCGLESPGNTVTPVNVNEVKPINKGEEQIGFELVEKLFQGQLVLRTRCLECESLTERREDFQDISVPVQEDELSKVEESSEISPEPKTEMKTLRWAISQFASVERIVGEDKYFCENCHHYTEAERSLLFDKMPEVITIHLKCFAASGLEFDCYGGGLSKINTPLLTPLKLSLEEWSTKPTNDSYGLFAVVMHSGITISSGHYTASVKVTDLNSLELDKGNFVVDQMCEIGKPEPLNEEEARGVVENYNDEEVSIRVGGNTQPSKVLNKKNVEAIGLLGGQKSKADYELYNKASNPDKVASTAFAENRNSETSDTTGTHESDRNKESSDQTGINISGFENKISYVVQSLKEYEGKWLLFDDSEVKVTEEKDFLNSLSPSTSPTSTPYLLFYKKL
Sequence of Dual specificity protein kinase CLK4 (Homo sapiens) (Q9HAZ1 whole entry, looked up): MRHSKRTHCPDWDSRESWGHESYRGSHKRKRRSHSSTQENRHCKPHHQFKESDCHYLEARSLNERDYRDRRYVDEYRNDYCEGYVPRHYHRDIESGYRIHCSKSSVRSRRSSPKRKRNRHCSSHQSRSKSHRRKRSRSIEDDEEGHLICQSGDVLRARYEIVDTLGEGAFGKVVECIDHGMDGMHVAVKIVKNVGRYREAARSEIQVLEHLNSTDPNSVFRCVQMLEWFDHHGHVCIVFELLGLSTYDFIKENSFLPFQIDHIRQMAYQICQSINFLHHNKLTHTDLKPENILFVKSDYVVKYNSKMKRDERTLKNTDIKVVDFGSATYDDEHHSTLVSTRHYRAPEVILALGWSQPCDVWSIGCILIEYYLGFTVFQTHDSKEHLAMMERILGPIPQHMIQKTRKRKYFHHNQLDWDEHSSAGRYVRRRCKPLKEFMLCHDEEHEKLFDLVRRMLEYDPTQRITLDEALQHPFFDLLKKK
Sequence of Glucocorticoid receptor (Homo sapiens) (P04150 whole entry, looked up): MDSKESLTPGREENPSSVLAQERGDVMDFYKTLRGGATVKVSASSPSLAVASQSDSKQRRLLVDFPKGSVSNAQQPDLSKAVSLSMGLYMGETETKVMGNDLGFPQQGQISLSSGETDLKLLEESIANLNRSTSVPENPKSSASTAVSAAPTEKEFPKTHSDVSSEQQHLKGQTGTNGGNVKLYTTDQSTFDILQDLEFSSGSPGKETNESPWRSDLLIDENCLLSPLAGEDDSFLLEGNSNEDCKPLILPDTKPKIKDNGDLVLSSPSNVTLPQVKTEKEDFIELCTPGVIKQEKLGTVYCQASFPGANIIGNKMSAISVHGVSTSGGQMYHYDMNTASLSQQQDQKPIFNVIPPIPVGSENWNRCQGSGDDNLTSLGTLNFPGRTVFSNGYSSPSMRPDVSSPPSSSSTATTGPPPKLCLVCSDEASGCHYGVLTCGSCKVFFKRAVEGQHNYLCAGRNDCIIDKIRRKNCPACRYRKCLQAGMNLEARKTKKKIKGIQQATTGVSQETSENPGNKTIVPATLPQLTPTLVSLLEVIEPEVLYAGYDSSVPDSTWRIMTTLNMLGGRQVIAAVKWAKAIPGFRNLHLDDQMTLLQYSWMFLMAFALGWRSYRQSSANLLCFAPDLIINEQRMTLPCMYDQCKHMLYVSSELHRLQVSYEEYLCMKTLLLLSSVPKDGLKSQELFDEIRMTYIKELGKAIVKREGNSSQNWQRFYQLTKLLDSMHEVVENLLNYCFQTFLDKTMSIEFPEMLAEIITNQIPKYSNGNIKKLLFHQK
Sequence of 3',5'-cyclic-AMP phosphodiesterase 4B (Homo sapiens) (Q07343 whole entry, looked up): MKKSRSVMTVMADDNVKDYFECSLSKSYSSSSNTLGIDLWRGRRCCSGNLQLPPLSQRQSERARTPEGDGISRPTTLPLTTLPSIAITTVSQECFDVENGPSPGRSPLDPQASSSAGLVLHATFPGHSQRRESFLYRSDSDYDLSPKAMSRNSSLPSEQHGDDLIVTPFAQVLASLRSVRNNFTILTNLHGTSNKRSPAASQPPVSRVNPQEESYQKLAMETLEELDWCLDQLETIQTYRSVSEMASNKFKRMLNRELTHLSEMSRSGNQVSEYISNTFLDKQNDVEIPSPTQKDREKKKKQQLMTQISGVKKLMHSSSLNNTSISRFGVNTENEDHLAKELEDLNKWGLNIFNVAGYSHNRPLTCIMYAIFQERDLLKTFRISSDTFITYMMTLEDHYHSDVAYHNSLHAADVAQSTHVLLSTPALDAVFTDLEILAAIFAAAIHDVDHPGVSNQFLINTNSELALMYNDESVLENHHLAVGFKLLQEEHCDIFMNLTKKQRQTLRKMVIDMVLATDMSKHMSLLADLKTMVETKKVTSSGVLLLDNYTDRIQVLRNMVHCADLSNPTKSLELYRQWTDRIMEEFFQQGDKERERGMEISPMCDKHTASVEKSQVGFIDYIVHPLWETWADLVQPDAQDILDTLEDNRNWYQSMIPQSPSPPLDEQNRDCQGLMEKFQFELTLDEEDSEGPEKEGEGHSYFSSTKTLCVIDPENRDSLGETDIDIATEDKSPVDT
Sequence of Lysosomal acid glucosylceramidase (Homo sapiens) (P04062 whole entry, looked up): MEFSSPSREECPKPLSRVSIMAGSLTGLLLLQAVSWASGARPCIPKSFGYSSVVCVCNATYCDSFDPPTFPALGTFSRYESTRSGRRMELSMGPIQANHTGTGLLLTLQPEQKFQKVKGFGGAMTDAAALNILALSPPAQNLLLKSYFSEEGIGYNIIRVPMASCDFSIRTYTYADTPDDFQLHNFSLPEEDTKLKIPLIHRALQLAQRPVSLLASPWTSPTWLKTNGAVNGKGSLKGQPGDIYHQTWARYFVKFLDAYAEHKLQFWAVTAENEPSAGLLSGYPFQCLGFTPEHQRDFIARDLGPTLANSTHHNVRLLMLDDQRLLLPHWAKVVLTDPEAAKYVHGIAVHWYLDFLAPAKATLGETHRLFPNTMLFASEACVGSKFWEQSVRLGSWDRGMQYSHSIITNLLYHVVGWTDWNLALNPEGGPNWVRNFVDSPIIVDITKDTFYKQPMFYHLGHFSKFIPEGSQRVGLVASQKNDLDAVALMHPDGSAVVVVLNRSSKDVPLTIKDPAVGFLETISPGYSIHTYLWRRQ

Consider `Cc1nc2cnc(Oc3ccccc3)nc2n(C2CC2)c1=O`, for which the Potency is > 11.4 µM in experiment [1], 10 µM (active) in experiment [3], > 9.22 µM in [6] and > 46 µM in experiment [7]. The activity change, negative = inhibition was -5.18% in experiment [2] and -1.18% in experiment [4]. Further, the activity, negative = inhibition in experiment [5] is -14.1%. The Potency entry in experiment [8], in experiment [9], in [10], in experiment [11], in experiment [12] and in experiment [13] was “inactive” throughout. For the same compound, the Potency result in experiment [14] was “inactive”. In [15], the result was inactive.

As to `N#Cc1cccc(-c2nccc(-n3ccnc3)n2)c1`, the Potency in experiment [1] is > 11.4 µM; in experiment [3] it was 0.2 µM (active); in experiment [6], > 46 µM; in experiment [7] it was > 46 µM; in [16], 2.51 µM (active); in experiment [17] it was 7.94 µM (active). The Potency was 8.91 µM (active) in [11], 10 µM (active) in [12] and 12.6 µM (active) in experiment [13]. Besides, the activity change, negative = inhibition in experiment [2] is 10.7%; in experiment [4], 10.9%. In experiment [5], the activity, negative = inhibition was 4.18%. The Potency entry in [8], in experiment [9] and in experiment [14] was “inactive” each time. The result in experiment [15] was inactive.

In the case of `Cc1cnc(CNc2ccnc(-c3ccccc3C)n2)cn1`, the Potency is > 11.4 µM in experiment [1], 12.6 µM (active) in experiment [3], > 46 µM in experiment [6] and > 46 µM in experiment [7]. Further, the activity change, negative = inhibition in experiment [2] is 3.37%; in [4] it was -3.78%. Besides, the activity, negative = inhibition in experiment [5] was -1.97%. Besides, the Potency entry in [8], in experiment [9], in experiment [10], in [11], in experiment [12] and in experiment [13] was “inactive” in each case. The Potency entry in experiment [14] was “inactive”. For the same compound, the result in experiment [15] was inactive.

For the compound `COc1ccc(-n2c(=O)c(-c3ccccc3)nc3cncnc32)cc1`, the Potency in experiment [1] is > 11.4 µM; in experiment [3], 3.98 µM (active); in experiment [6] it was > 9.22 µM; in [7], > 46 µM. Further, the figures for the activity change, negative = inhibition in experiment [2] and in [4] were -26.7% and 8.64%, respectively. In addition, the activity, negative = inhibition in [5] is -9.27%. For the same compound, the Potency entry in experiment [8], in experiment [9], in experiment [10], in experiment [11], in [12] and in experiment [13] was “inactive” in each case. Also, in [14], the Potency entry is “inactive”. Also, in [15], the outcome was inactive.

For the compound `c1cc(NC2CC2)nc(-c2ccoc2)n1`, the Potency in experiment [1] was > 11.4 µM; in experiment [3] it was 0.251 µM (active); in experiment [6], > 46 µM; in [7], > 46 µM; in experiment [16], 5.01 µM (active). Also, the figures for the activity change, negative = inhibition in experiment [2] and in [4] were -10.4% and -10.6%, respectively. For the same compound, the activity, negative = inhibition in [5] was 14.4%. The Potency result in [8], in experiment [9], in experiment [10], in experiment [11], in experiment [12] and in [13] was “inactive” throughout. Further, the Potency entry in [14] is “inactive”. In addition, the outcome in [15] was inactive.

As to `COc1ccccc1CNc1ncncc1-c1ccc(C(=O)N(C)C)cc1`, the Potency was > 11.4 µM in experiment [1]; 12.6 µM (active) in experiment [3]; > 46 µM in experiment [6]; > 46 µM in experiment [7]; 2.51 µM (active) in [16]; 12.6 µM (active) in [11]. Further, the Potency in experiment [12] is 14.1 µM (active); in [13], 12.6 µM (active). For the same compound, the activity change, negative = inhibition is -10.9% in [2] and 1.11% in experiment [4]. Moreover, the activity, negative = inhibition in experiment [5] is 9.05%. In addition, the Potency entry in [8], in [9], in experiment [10] and in experiment [14] was “inactive” each time. Further, the outcome in experiment [15] was inactive.

The values above are taken from PubChem BioAssay (NCATS).
